Screening data: PubChem, National Center for Advancing Translational Sciences (NCATS)
CHX counter: counter-screen for Shiga toxin inhibitors: cycloheximide protein synthesis inhibition | max response, % | cell reporter, cycloheximide protein synthesis inhibition counterscreen | 300,000 compounds, 12% hits; in the data active means max response mostly above about 13%, no sharp cut-off; inactive means mostly below about 14%; further: read at 38.3 µM for the half of the compounds with a filed dose
Shiga inhibitor: inhibitors of Shiga toxin in Vero cells; Vero cells, Shiga toxin protein synthesis inhibition reporter; inhibition, % at 38.7 µM; 290,000 compounds, 9.2% hits; in the data active means inhibition mostly above about 28%, no sharp cut-off; inactive means mostly below about 43%
FMDV inh: blocks foot and mouth disease virus. AID 1159524. Potency, µM (titrated, usually from 57.9 µM), usual class: inhibitors. FMDV antiviral cell-based qHTS. 410,000 compounds, 1.2% hits; calls by dose curve; tested in HEK293T cells; further: read-out not given here; nearly all actives have a fitted effect of over 45% in size
Sm TGR block: inhibitors of Schistosoma mansoni thioredoxin glutathione reductase; AID 485364; purified TGR, DTNB reduction, TNB absorbance 405 nm; Potency, µM (doses to about 114 µM), usual class: inhibitors; 360,000 compounds, 3% hits; Q962Y6; active means well fitted inhibition curve with a large enough effect; inconclusive means small, poorly fitted or top-dose-only effect; inactive means no such curve, though single readings can be large or run the other way; further: nearly all actives have a fitted effect of over 60% in size
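Kinetic colorimetric format: TGR-catalysed, NADPH-driven DTNB reduction monitored via TNB absorbance. Enzyme dispensed at 20 nM; compound exposure 15 min at room temperature before reaction start.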
Large screens that a line does not name were inactive; ! = not active in a repeat. A selection: hits, their analogues and other compounds. The true share with any hit is near 12%.

O=C1CC(Nc2ccc3ccccc3c2)C(=O)N1Cc1ccccc1 (stereo unspecified)	none
O=[N+]([O-])c1ccc(C=NNC(=S)NN=Cc2ccc([N+](=O)[O-])cc2)cc1	none (no result: CHX counter, Shiga inhibitor, Sm TGR block)
N#Cc1nc(-c2ccc(F)cc2)oc1NCc1ccco1	CHX counter 13, Shiga inhibitor 86
COC(=O)c1ccc(C(=O)Nc2ccc(C(C)C)cc2N)cc1	CHX counter 32, Shiga inhibitor 70
Cc1ccc(C(=O)Oc2oc(-c3ccco3)nc2C=Nc2ccccc2)cc1	CHX counter 31.4, Shiga inhibitor 89.1, Sm TGR block 2.51µM (no result: FMDV inh)
c1ccc(-n2nnnc2SCc2cn3cccnc3n2)cc1	none
CC(=O)OCC(NC(=O)C1CCCN1C(=O)OC(C)(C)C)C1OC(n2ccc(=O)[nH]c2=O)C(OC(C)=O)C1OC(C)=O (stereo unspecified)	none (no result: FMDV inh, Sm TGR block)
O=C(N/N=C/c1cc(Br)c(O)c(Br)c1)c1cc2c(ccc3ccccc32)o1	FMDV inh inconclusive
Cc1scc(C(=O)NNC(=S)NC(C)c2ccccc2)c1C (stereo unspecified)	none
CCC(=O)N1CCc2cc(CNS(=O)(=O)c3ccc(C(C)C)cc3)ccc21	none (no result: CHX counter, Shiga inhibitor)
CCCCc1nc2cc(C(=O)NCCc3c(C)n[nH]c3C)ccc2o1	none (no result: CHX counter, Shiga inhibitor, Sm TGR block)
CCOc1ccccc1NC(=O)Cn1nc(N2CCN(c3ccccc3)CC2)ccc1=O	none (no result: CHX counter, Shiga inhibitor)
CCOC(=O)c1[nH]c(C)c(C(=O)Nc2ccc(F)cc2)c1C	none
Cc1ccc(/C=C2\SC(=S)N(CCCC(=O)Nc3ccc(O)cc3)C2=O)cc1	CHX counter 18, Shiga inhibitor 39
CC1CCN(C(=O)c2ccc3c(c2)N(Cc2ccccc2F)C(=O)c2ccccc2S3(=O)=O)CC1	none (no result: CHX counter, Shiga inhibitor)
Cc1ccccc1CN1C(=O)c2ccccc2S(=O)c2ccc(C(=O)NCc3ccccc3)cc21 (stereo unspecified)	none (no result: CHX counter, Shiga inhibitor)
COc1ccc(C2CC(O)(c3ccccc3)Oc3cc(OC)c(OC)c(OC)c32)cc1 (stereo unspecified)	CHX counter 20!
O=C(OCCN1CCOCC1)c1ccc(Cl)cc1Cl	CHX counter 39, Shiga inhibitor 48
Cc1nn(C)c(C)c1CNC(=O)Nc1cccc(Cl)c1C	CHX counter 32
COc1ccc(N2C(=O)c3ccccc3NC23CCCC3)cc1	CHX counter 31, Shiga inhibitor 44
Cc1cc(SCc2ccc(Cl)c(Cl)c2)nc(=O)[nH]1	CHX counter 28
CCOC(=O)c1ccc(Nc2ncccc2[N+](=O)[O-])cc1	CHX counter 34.9, Shiga inhibitor 62.1
C=CCn1c(CCC(=O)O)ccc1-c1ccc(OC)cc1	Sm TGR block 45µM (no result: FMDV inh)
COc1cccc(NC(=O)CC(=O)c2ccccc2)c1	CHX counter 59, Shiga inhibitor 100
O=C(/C=C/c1ccc(F)cc1)c1ccc(N2CCOCC2)cc1	none
NNc1nc(C(F)(F)F)nc2ccccc12	none
CC(C)CCn1c(=O)c2sccc2n2c(CCCC(=O)NC(C)C)nnc12	none (no result: CHX counter, Shiga inhibitor)
O=C(NC(=S)Nc1ccccn1)c1ccc([N+](=O)[O-])cc1	CHX counter 51, Shiga inhibitor 199
c1ccc(Cn2ncc3c(N4CCN(C(c5ccccc5)c5ccccc5)CC4)ncnc32)cc1	FMDV inh inconclusive, Sm TGR block 44.7µM (no result: Shiga inhibitor)
O=C(COC(=O)c1ccccc1Nc1cccc(C(F)(F)F)c1)NCc1ccco1	CHX counter 16.9, FMDV inh inconclusive
CCCCCCCCCCCCC/C=C/[C@@H](O)[C@H](CO)NC(=O)CCCCC	none (no result: FMDV inh, Sm TGR block)
COCCNC(=O)CN(Cc1ccc2c(c1)OCO2)C(=O)CCC(=O)Nc1nccs1	FMDV inh inconclusive
COc1cccc(-c2nc(CS(=O)(=O)CC(=O)Nc3cc(OC)ccc3OC)c(C)o2)c1	Sm TGR block 50µM
CCOc1ccc(-c2nnc3ccc(SCC(=O)NCc4ccco4)nn23)cc1	none
O=C(COCc1cc(-c2ccc3c(c2)OCO3)on1)Nc1cc(C(F)(F)F)ccc1Cl	none (no result: CHX counter, Shiga inhibitor)
Cc1ccc(-c2cn3cccnc3n2)cc1	CHX counter 27.8, Shiga inhibitor 71.4
COC(=O)c1ccc(-n2c(C)cc(C(=O)CCl)c2C)cc1	FMDV inh 32µM, Sm TGR block 4.5µM
CCOc1cc(NC(=S)NCC2CCCO2)c(OCC)cc1NC(=O)c1ccccc1 (stereo unspecified)	none
COc1ccc(-c2nc(SCC(=O)NCCCc3ccccc3)n[nH]2)cc1	none (no result: CHX counter, Shiga inhibitor)
COc1cccc(NC(=O)c2ccc(C(=O)c3ccccc3)o2)c1	CHX counter 37.6, Shiga inhibitor 92.9
Cc1ccc(-c2nc3c(c(SCC(=O)Nc4cccc(C(=O)O)c4)n2)Cc2cccc(C)c2O3)cc1	none (no result: CHX counter, Shiga inhibitor, FMDV inh)
CCOc1ccc(-c2cn3c(n2)sc2cc(C(=O)NCCCc4ccccc4)ccc23)cc1	none (no result: CHX counter, Shiga inhibitor)
O=C(CSc1ccc(-c2ccco2)nn1)Nc1ccccc1F	Sm TGR block 14µM
O=C(NN=C1CCCC1)c1cccs1	CHX counter 63, Shiga inhibitor 91
O=C(CSCCc1ccccn1)Nc1ccc(Br)cn1	none
CCn1c(-c2ccccc2F)nc2cc(C(=O)NCc3ccc(C)o3)cc(NC(C)=O)c21	none (no result: CHX counter, Shiga inhibitor, Sm TGR block)
Cc1ccc(CNC(=O)c2sc3ncnc(N(C)C4CCCCC4)c3c2C)cc1	none (no result: CHX counter, Shiga inhibitor)
O=c1c2ccccc2nnn1Cc1ccc2ccccc2c1	CHX counter 24.6
O=C(COc1cccc(Br)c1)N/N=C/c1ccc2c(c1)OCCO2	none (no result: CHX counter, Shiga inhibitor, Sm TGR block)
O=C(Nc1cccc(S(=O)(=O)N2CCCC2)c1)c1cccc(S(=O)(=O)N2CCOCC2)c1	none (no result: CHX counter, Shiga inhibitor)
CC(=O)Oc1ccc(C(=C2CCCCC2)c2ccc(OC(C)=O)cc2)cc1	none (no result: FMDV inh, Sm TGR block)
Cc1ccnc(NC(=O)CCCOc2cc(=O)n(C)c3ccccc23)c1	CHX counter 16
CC(=O)N(O)C/C=C/c1cccc(Oc2ccccc2)c1	none (no result: FMDV inh, Sm TGR block)
COc1ccccc1Nc1nn2c(=O)c3ccc(C(=O)NCCC4=CCCCC4)cc3nc2s1	FMDV inh inconclusive (no result: CHX counter, Shiga inhibitor)
COc1ccccc1C(=O)NNC(=O)c1ccc(Cl)cc1	CHX counter 17.1
CCCCOc1ccc(-c2nnc(N)s2)cc1	CHX counter 21
COc1cccc(NC(=O)CSC2=Nc3ccccc3C3=NC(CC(=O)NCc4ccc5c(c4)OCO5)C(=O)N23)c1 (stereo unspecified)	none (no result: CHX counter, Shiga inhibitor)
CCn1cc([N+](=O)[O-])c(C(=O)N2N=C(c3ccc4ccccc4c3)CC2c2ccccc2O)n1 (stereo unspecified)	CHX counter 34, Shiga inhibitor 27
CCCC(=O)NC(=S)Nc1ccc(Cl)cn1	CHX counter 30
O=C(c1ccc(OCC2CCCO2)cc1)N1CCc2ccccc2C1 (stereo unspecified)	CHX counter 30, Shiga inhibitor 56
COc1ccc(NC(=O)NNC(=O)COc2ccc3cc(Br)ccc3c2)cc1	none
CN(Cc1cccnc1)C(=O)c1ccc2nc(Cc3ccccc3F)oc2c1	CHX counter 42.8, Shiga inhibitor 61.1
C=CCn1c(=S)[nH]c2nc3c(cc2c1=O)CCCC3	CHX counter 29, Shiga inhibitor 29 (no result: FMDV inh)
O=C(NC1CCCCC1NC(=O)c1cccs1)c1cccs1 (stereo unspecified)	none
CCN(C(=O)c1cc2ccccc2oc1=O)c1ccccc1	CHX counter 24
CCOC(=O)C1(Cc2cccc(Cl)c2)CCCN(C(=O)c2occc2C)C1 (stereo unspecified)	none
CC1=CC(=C2C(=O)NC(=S)NC2=O)C=C(C(F)(F)F)N1C	none
Cc1cccc(-c2nc3scc(CCNS(=O)(=O)c4ccc5c(c4)OCCO5)n3n2)c1	none (no result: CHX counter, Shiga inhibitor)
CCCCCc1cc(O)c2c(C)cc(=O)oc2c1	CHX counter 13
Cc1ccc(CNC(=O)CSc2ncc3c(n2)-c2cc(Cl)ccc2N(C)S3(=O)=O)cc1	none (no result: CHX counter, Shiga inhibitor)
COC(=O)c1cc2oc3ccccc3c2n1Cc1cccc(C)c1	none (no result: CHX counter, Shiga inhibitor)
COC(=O)c1ccc(CSc2nc3ccccc3o2)cc1	CHX counter 30, Shiga inhibitor 55
Cc1ccc(-c2nnc(-c3ccccc3Br)o2)cc1	CHX counter 38 (no result: Shiga inhibitor)
COc1cccc(/C=C/C(=O)c2ccc3c(c2)OCCO3)c1OC	CHX counter 47.2 (no result: Shiga inhibitor)
Cc1ccc(S(=O)(=O)c2cn(CC(=O)Nc3ccc4c(c3)OCO4)c3ccc(F)cc3c2=O)cc1	none (no result: CHX counter, Shiga inhibitor)
COC(=O)/C(=N/Nc1cccc(C)c1)N1CCCc2ccccc21	CHX counter 19
CCOc1ccccc1NC(=O)CSc1cn[nH]n1	none (no result: CHX counter, Shiga inhibitor)
CCc1ccc(CNC(=O)CSc2cc(=O)n(C)c3ccc(Cl)cc23)cc1	none (no result: CHX counter, Shiga inhibitor)
COc1ccc(NC(=O)COc2ccc(N(C)S(=O)(=O)c3ccc(Cl)cc3)cc2)cc1OC	FMDV inh 10µM (no result: CHX counter, Shiga inhibitor)
O=C1/C(=C/c2cccnc2)Oc2cc(OS(=O)(=O)c3ccccc3)ccc21	FMDV inh inconclusive
